# From PubChem BioAssay AID652017 (The Scripps Research Institute Molecular Screening Center, 2013)
# The campaign covered roughly 370,000 compounds. About 3,800 (1%) were called active. Cut-off read from the data, not from the text of the source: active = activation above about 7.8%; inactive = the rest. Many of the other results were omitted from the sample, so actives are more common in it than they were.
# Assay: SMARCA2 (BRM) function activators, primary screen, cell-based, luminescence, high throughput (AID 652017);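 note: 0% = vehicle wells and 100% = reference activator wells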
# Conditions: MG213 cells, MMTV-luciferase reporter, dexamethasone, overnight; at 9.1 µM; active compounds read high
row,Compound,activation
1,O=C(Nc1nnc(CCc2ccccc2)s1)C1CCCO1 (centres undefined),8.46% (active)
2,O=S(=O)(Cc1ccccc1)c1nc2ccccc2n1Cc1ccccn1,7.86% (active)
3,CCc1ccccc1N1CN(Cc2ccco2)CNC1=S,-4.87% (inactive)
4,O=C(O)c1ccccc1-c1ccccc1C(=O)NCCc1ccccc1,1.35% (inactive)
5,CN(C)CCNC(=O)C(C(=O)c1ccccc1)n1ccccc1=O (centres undefined),2.29% (inactive)
6,N#Cc1ccccc1OC[C@@H](O)CN1CCC(C(O)(c2ccccc2)c2ccccc2)CC1,-4.74% (inactive)
7,CCCn1nc(C(=O)NNC(=O)CSCC(=O)Nc2cc(C)on2)c2ccccc2c1=O,-2.41% (inactive)
8,O=C(C1CCN(S(=O)(=O)c2ccccc2)CC1)N1CCN(C2CCCCC2)CC1,-4.09% (inactive)
9,COc1ccc2c(C(C)c3ccc(N)cc3)cn(C)c2c1 (centres undefined),-3.82% (inactive)
10,C=CCOc1ccc(Cl)cc1CNCCCN1CCOCC1,-1.83% (inactive)
11,C=CCN1C(C(=O)OC)CN(Cc2cn(Cc3ccccc3)nn2)CCS1(=O)=O (centres undefined),1.74% (inactive)
12,CN1C(=O)c2cc(NS(C)(=O)=O)ccc2OC[C@@H]2O[C@@H](CC(=O)NCc3ccc(-c4ccccc4)cc3)CC[C@H]21,0.34% (inactive)
13,CC1C(=O)Nc2ccccc2N1C(=O)c1c(F)cccc1F (centres undefined),0.63% (inactive)
14,COC(=O)Cc1c(C)c2ccc(OCC(=O)NCc3ccc4c(c3)OCO4)cc2oc1=O,2.31% (inactive)
15,Cc1ccc(C(=O)OC2=CC(=O)CC(C)(C)C2)cc1,2.66% (inactive)
16,COc1ccccc1-c1sc2ccccc2c1-c1ccc(Br)nc1,-0.09% (inactive)
17,Cc1ccc(NC(=O)c2cc(C)nn2-c2ccccc2)c(C)c1,-4.44% (inactive)
18,COc1ccc(CN(C)Cc2nc3cc(OC)c(OC)cc3c(=O)[nH]2)c(OC)c1,-2.98% (inactive)
19,CO/N=C/CC(=O)c1ccc(OC)cc1,4.21% (inactive)
20,Cc1cc(NC(=O)CSCc2nc(-c3cccc(Cl)c3)oc2C)no1,-4.35% (inactive)
21,COC(=O)[C@]12C[C@H](CC(=O)NCc3cccs3)C(=O)N(CCc3ccc(OC)c(OC)c3)C1=C[C@H](C(C)C)O[C@@H]2C1CC1,-3.39% (inactive)
22,O=C1NC[C@@H](CCCCN2CCN(CCc3ccc(O)cc3)C(=O)C2=O)N(CC2CCCCC2)C1=O,0.65% (inactive)
23,CCC(c1ccc(NC(=O)OC(C)(C)C)cc1)c1cc(OC)cc(OC)c1 (centres undefined),-2.7% (inactive)

row,Compound,activation
1,CCOC(=O)CNC(=O)N(C)[C@H]1C[C@H]2c3[nH]c4c(-c5ccc6c(c5)OCO6)cccc4c3CCN2C(=O)[C@H]1[C@H](C)O,-1.46% (inactive)
2,CC(C)N1CCCCC(NC(=O)c2ccc3ccccc3c2)C1=O (centres undefined),-1.33% (inactive)
3,Cc1ccc(-c2nc(C3CCCN(S(=O)(=O)c4ccc(Br)s4)C3)no2)cc1 (centres undefined),-5.3% (inactive)
4,Cc1cc(Br)cn2c(Cc3ccccc3C(F)(F)F)c(-c3ccc(Cl)cc3)nc12,3.06% (inactive)
5,Cc1nc(-c2nnc(SCC(=O)Nc3cc(C(F)(F)F)cc(C(F)(F)F)c3)n2C)cs1,8.28% (active)
6,CC(c1ccc(N)cc1)c1cn(C)c2ccccc12 (centres undefined),2.03% (inactive)
7,CCN(CC)C(=O)CSc1nnc(-c2ccc(S(=O)(=O)NCc3ccccc3Cl)cc2)o1,-2.52% (inactive)
8,O=C1CC[C@@H](COc2ccc3[nH]cc(-c4ccccc4)c3c2-c2ccccc2)N1,-2.62% (inactive)
9,CCOC(=O)[C@@]12CN(C(=O)OC(C)(C)C)CC=C1N(Cc1ccc(OC)cc1)C(=O)[C@H]2CC(=O)NCc1ccc(OC)c(OC)c1,-2.13% (inactive)
10,Cc1c(C#N)c(NC(=O)c2ccccc2)n(Cc2ccccc2)c1C,-1.06% (inactive)
11,Cc1cc(C(=O)NN=C/C=C/c2ccco2)n[nH]1,-4.94% (inactive)
12,Cc1ccc(Cn2cc(COC(=O)N(C)Cc3ccccc3)nn2)cc1,-1.94% (inactive)
13,Cc1cc(C)c2nc(N3CCC(C(=O)NCCN4CCOCC4)CC3)sc2c1,-1.84% (inactive)
14,CC(=O)O[C@@]1(C(C)=O)CCC2[C@H]3C=C(C)C4=CC(=O)CC[C@@]4(C)C3CC[C@]21C (some centres undefined),-9.82% (inactive)
15,COc1cccc(C(=O)Nc2cc3c(cc2Br)OCCCO3)c1,11% (active)
16,CC(C)N1CCCCC(NC(=O)C(C)(C)C)C1=O (centres undefined),0.13% (inactive)
17,CC(CCN1CCC(C(O)(c2ccccc2)c2ccccc2)CC1)Oc1ccc([N+](=O)[O-])cc1Cl (centres undefined),5.01% (inactive)
18,COc1ccc(N(CC(=O)Nc2ccc(C)cc2C)S(=O)(=O)c2ccccc2[N+](=O)[O-])c(OC)c1,-0.94% (inactive)
19,CSc1ccc(/C=C/C(=O)NC23CC4CC(CC(C4)C2)C3)cc1,1.32% (inactive)
20,Cc1ccc(C(=O)Nc2nc(N)n(-c3ccccc3)n2)cc1,-1.21% (inactive)
21,COc1ccc(C#CCNCc2ccc(OC)cc2OC)cc1,-1.96% (inactive)
22,CCCCN(C)Cc1c(C)[nH]c2ccc(Cl)cc2c1=O,-3.5% (inactive)
23,COc1ccc(-n2c(COc3ccc(C)cc3)nnc2SCC(=O)Nc2ccc(Oc3ccccc3)cc2)cc1,-5.92% (inactive)

row,Compound,activation
1,O=C(NCCCc1ccccc1)C(=O)c1c[nH]c2ccccc12,7.21% (inactive)
2,COc1cccc(C(=O)Oc2cc(C)[nH]c(=O)c2[N+](=O)[O-])c1,0.69% (inactive)
3,O=C(CCCCCN1C(=O)C2C3C=CC(C3)C2C1=O)Nc1ccccc1 (centres undefined),-2.37% (inactive)
4,COc1ccc(C(=O)NC2=NCCS2)c(OC)c1,8.02% (active)
5,O=C1CCC2(CCC(c3ccc(Cl)cc3)CC2)N1CCO (centres undefined),-3.07% (inactive)
6,Cc1cc(C(=O)NNC(=S)Nc2ccccc2C)cs1,8.64% (active)
7,CCOC(=O)C1(Cc2ccccc2)CCN(Cc2cn(C(C)=O)c3ccccc23)CC1,-3.37% (inactive)
8,Cc1cc(C)c2nc(NC(=O)C3CCCO3)sc2c1 (centres undefined),7.96% (active)
9,CCNC(=S)N1CCN(c2ncccn2)CC1,8.35% (active)
10,CCN(CC)C(=O)c1sc2nc(-c3ccccc3)ccc2c1N,9.84% (active)
11,Cc1noc(C)c1NC(=O)Nc1cccc2c1O[C@H](CN(C)S(=O)(=O)c1c(C)noc1C)[C@@H](C)CN([C@H](C)CO)C2=O,2.13% (inactive)
12,C[C@@H]1COc2cccc(N3CCCC3)c2S(=O)(=O)N1C,-1.71% (inactive)
13,O=C(NCc1ccccc1)c1onc(CSc2nc3ccccc3[nH]2)c1C(=O)NCc1ccccc1,-0.17% (inactive)
14,CCc1ccc(NC2Nc3cc(C)nn3S2)cc1 (centres undefined),8.13% (active)
15,Cc1ccc(Cl)cc1NC(=O)C1CCN(S(C)(=O)=O)CC1,-0.58% (inactive)
16,O=S(=O)(Cc1nnnn1-c1ccccc1)c1ccccc1,3.47% (inactive)
17,CCOC(=O)c1nnn(CC(=O)Nc2cccc(F)c2)c1C(=O)OCC,-2.09% (inactive)
18,COc1cccc(OCCOc2cccc(/C=N/n3cnnc3)c2)c1,10.1% (active)
19,COc1ccc(N2CCN(CCNS(=O)(=O)c3ccc(C(C)(C)C)cc3)CC2)cc1,3.29% (inactive)
20,Cc1ccc(-n2c(SCC(=O)Nc3ccc(S(=O)(=O)Nc4nccs4)cc3)nnc2-c2ccccn2)cc1,-6.25% (inactive)
21,N#Cc1c(/N=C/N2CCCC2)oc(-c2ccccc2)c1-c1ccccc1,1.32% (inactive)
22,COc1ccc(OCc2cccc(C(=O)N3CCCC3)c2)cc1,7.84% (active)
23,CC1(C)CC(=O)C=C(NCCCN2CCCC2=O)C1,0.48% (inactive)

row,Compound,activation
1,CCOC(=O)[C@]12CCCC3=C1N(CCC3)C(=O)[C@@H](CC(=O)NCC13CC4CC(CC(C4)C1)C3)C2,-3% (inactive)
2,CC(C)c1ccc(NC(=S)NC2CC3C=CC2C3)cc1 (centres undefined),8.66% (active)
3,CC(=O)Nc1ccc(S(=O)(=O)N2CCN(c3ccc([N+](=O)[O-])c(NCCN4CCOCC4)c3)CC2)cc1,-2.48% (inactive)
4,C=CCN1C(=O)[C@@H](CC(=O)NCCCOCCCC)[C@]2(C(=O)OCC)CCCCC/C=C/12,-1.57% (inactive)
5,Cc1cc(C)n2nc(C(=O)NC(C)(C)C)nc2n1,1.51% (inactive)
6,CCOC(=O)c1cccc(NC(=O)CN(C)S(=O)(=O)c2ccc(-c3cocn3)s2)c1,-7.26% (inactive)
7,COc1ccc2nc(/N=C(\N)NC(=O)Nc3ccccc3)nc(C)c2c1,28.8% (active)
8,O=C(C[C@H]1CC[C@@H](NC(=O)c2ccncc2)[C@@H](CO)O1)NCC1CC1,-1.73% (inactive)
9,CC1(C)O[C@@H]2CC3C4C[C@H](F)C5=CC(=O)C=CC5(C)C4C(O)CC3(C)[C@]2(C(=O)CO)O1 (some centres undefined),-1.35% (inactive)
10,O=C(NCCCN1CCCCCC1)c1ccc(N2CCCC2=O)cc1,1.14% (inactive)
11,Cc1ccccc1CS(=O)(=O)Cc1ccc(C(=O)Nc2ccc(Cl)cc2)o1,-8.47% (inactive)
12,CCc1cc2c(=O)c(-c3ccon3)c(N)oc2cc1OC,8.66% (active)
13,COc1ccc(C(=O)OCCN2CCN(C3CN(Cc4cn(Cc5ccccc5F)nn4)S(=O)(=O)C3)CC2)cc1OC (centres undefined),-1.26% (inactive)
14,CC(C)C[C@H]1CNC(=O)C(=O)N1C[C@H]1CCCN1C[C@H](Cc1ccc(O)cc1)N1C[C@H](CC(C)C)N(CC2CCCCCC2)C(=O)C1=O,8.41% (active)
15,Clc1ccc(-n2c(SC/C=C/c3ccccc3)nnc2-c2ccco2)cc1,-3.27% (inactive)
16,COc1ccc(CN(CCN2CCOCC2)C(=O)c2ccc(C)cc2)cc1OC,-0.94% (inactive)
17,COc1ccc(N=C(C)c2sc3ccccc3c2O)cc1,11.4% (active)
18,Cc1ccccc1CN1CCNC(=O)C1CC(=O)NCCC1=CCCCC1 (centres undefined),5.02% (inactive)
19,Cn1cccc1C(=O)Nc1nccs1,1.12% (inactive)
20,Cc1nc2ccc(C(=O)N3CCN(C(=O)C(C)(C)C)CC3)cc2n1C1CCCC1,-3.37% (inactive)
